# According to the supplement of paper PMC8728848:
# This is one part of a sample in which the strongest signals are shown more often than they occur.
# Key:
# Test in all cases: glycan array binding signal (z-score within array); higher = stronger binding
# Details in all cases: glycan notation: IUPAC condensed, linker removed
# [1] = molecular target: Fuc(a1-2)Gal(b1-3)GalNAc(a1-3)[Fuc(a1-2)]Gal(b1-4)Glc
# How it was run: (§1)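 Negative Z-scores can be read as non-binding. The Z-score is calculated within each array and then averaged across arrays of one protein sequence at different concentrations or buffers and across linkers. Arrays, 3228 in all, were curated from the Consortium for Functional Glycomics database and kept only where the protein sequence was available.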
# [2] = molecular target: Fuc(a1-2)Gal(b1-3)GlcNAc(b1-2)Man(a1-3)[Fuc(a1-2)Gal(b1-3)GlcNAc(b1-2)Man(a1-6)]Man(b1-4)GlcNAc(b1-4)GlcNAc
# How it was run: as §1
# [3] = molecular target: Fuc(a1-2)Gal(b1-4)Glc6S
# How it was run: as §1
# [4] = molecular target: Fuc(a1-2)Gal(b1-4)GlcNAc6S
# How it was run: as §1
# [5] = molecular target: Fuc(a1-2)[Gal(a1-3)]Gal(b1-3)GlcNAc
# How it was run: as §1
# [6] = molecular target: Fuc(a1-2)[Gal(a1-3)]Gal(b1-3)GlcNAc(b1-6)GalNAc
# How it was run: as §1
# [7] = molecular target: Fuc(a1-2)[Gal(a1-3)]Gal(b1-4)GlcNAc(b1-2)Man(a1-3)[Fuc(a1-2)[Gal(a1-3)]Gal(b1-4)GlcNAc(b1-2)Man(a1-6)]Man(b1-4)GlcNAc(b1-4)GlcNAc
# How it was run: as §1
# [8] = molecular target: Fuc(a1-2)[GalNAc(a1-3)]Gal
# How it was run: as §1
# [9] = molecular target: Fuc(a1-2)[GalNAc(a1-3)]Gal(b1-4)GlcNAc(b1-3)GalNAc
# How it was run: as §1
# [10] = molecular target: Gal(a1-3)Gal(b1-3)GlcNAc(b1-2)Man(a1-3)[Gal(a1-3)Gal(b1-3)GlcNAc(b1-2)Man(a1-6)]Man(b1-4)GlcNAc(b1-4)GlcNAc
# How it was run: as §1
# [11] = molecular target: Gal(a1-4)Gal(b1-4)GlcNAc(b1-3)Gal(b1-4)Glc
# How it was run: as §1
# [12] = molecular target: Gal(b1-3)GalNAc(b1-3)Gal
# How it was run: as §1
# [13] = molecular target: Gal(b1-3)GlcNAc(b1-3)Gal(b1-4)GlcNAc
# How it was run: as §1
# [14] = molecular target: Gal(b1-3)GlcNAc(b1-3)Gal(b1-4)GlcNAc(b1-2)[Gal(b1-3)GlcNAc(b1-3)Gal(b1-4)GlcNAc(b1-6)]Man(a1-6)[Gal(b1-3)GlcNAc(b1-3)Gal(b1-4)GlcNAc(b1-2)Man(a1-3)]Man(b1-4)GlcNAc(b1-4)[Fuc(a1-6)]GlcNAc
# How it was run: as §1
# [15] = molecular target: Gal(b1-3)[Fuc(a1-4)]GlcNAc(b1-3)Gal(b1-3)[Fuc(a1-4)]GlcNAc
# How it was run: as §1
# [16] = molecular target: Gal(b1-4)GlcNAc(b1-2)[Gal(b1-4)GlcNAc(b1-6)]Man(a1-6)[GlcNAc(b1-4)][Gal(b1-4)GlcNAc(b1-2)[Gal(b1-4)GlcNAc(b1-4)]Man(a1-3)]Man(b1-4)GlcNAc(b1-4)[Fuc(a1-6)]GlcNAc
# How it was run: as §1
# [17] = molecular target: Gal(b1-4)GlcNAc(b1-3)Gal(b1-4)GlcNAc(b1-3)Gal(b1-4)GlcNAc(b1-2)Man(a1-3)[Gal(b1-4)GlcNAc(b1-3)Gal(b1-4)GlcNAc(b1-3)Gal(b1-4)GlcNAc(b1-2)Man(a1-6)]Man(b1-4)GlcNAc(b1-4)GlcNAc
# How it was run: as §1
# [18] = molecular target: Gal(b1-4)GlcNAc(b1-3)Gal(b1-4)GlcNAc(b1-3)Gal(b1-4)GlcNAc(b1-3)Gal(b1-4)GlcNAc(b1-2)Man(a1-3)[Gal(b1-4)GlcNAc(b1-3)Gal(b1-4)GlcNAc(b1-3)Gal(b1-4)GlcNAc(b1-3)Gal(b1-4)GlcNAc(b1-2)Man(a1-6)]Man(b1-4)GlcNAc(b1-4)[Fuc(a1-6)]GlcNAc
# How it was run: as §1
# [19] = molecular target: Gal(b1-4)GlcNAc(b1-3)Gal(b1-4)GlcNAc(b1-3)[Gal(b1-4)GlcNAc(b1-3)Gal(b1-4)GlcNAc(b1-6)]GalNAc
# How it was run: as §1
# [20] = molecular target: Gal(b1-4)GlcNAc(b1-3)[Fuc(a1-3)GlcNAc(b1-6)]Gal(b1-4)Glc
# How it was run: as §1
# [21] = molecular target: Gal3S(b1-3)[Fuc(a1-4)]GlcNAc
# How it was run: as §1
# [22] = molecular target: Gal6P(b1-4)GlcNAc
# How it was run: as §1
# [23] = molecular target: GalNAc(b1-3)Gal(a1-4)Gal(b1-4)GlcNAc(b1-3)Gal(b1-4)Glc
# How it was run: as §1
binder,measurement,setting,value
"AFL6 (Aspergillus fumigatus), Q4WKJ1 (protein) MSFHLTAEDIRIEDGHRLVARLRNADGDLQDASIDLNTCLGNDNGHFQWDGVDFSHSAQDVHFAIEGGGQVPVLRAQLANQDGEFQDADVNLSERIENINGEFVFH",glycan array binding signal (z-score),[1],-0.421
same,glycan array binding signal (z-score),[2],2.45
same,glycan array binding signal (z-score),[3],-0.234
same,glycan array binding signal (z-score),[4],-0.334
same,glycan array binding signal (z-score),[5],-0.417
same,glycan array binding signal (z-score),[6],-0.178
same,glycan array binding signal (z-score),[7],0.717
same,glycan array binding signal (z-score),[8],0.228
same,glycan array binding signal (z-score),[9],-0.656
same,glycan array binding signal (z-score),[10],0.406
same,glycan array binding signal (z-score),[11],0.039
same,glycan array binding signal (z-score),[12],-0.263
same,glycan array binding signal (z-score),[13],-0.706
same,glycan array binding signal (z-score),[14],1.91
same,glycan array binding signal (z-score),[15],-0.509
same,glycan array binding signal (z-score),[16],-0.245
same,glycan array binding signal (z-score),[17],2.41
same,glycan array binding signal (z-score),[18],2.99
same,glycan array binding signal (z-score),[19],4.09
same,glycan array binding signal (z-score),[20],-0.272
same,glycan array binding signal (z-score),[21],-0.44
same,glycan array binding signal (z-score),[22],-0.655
same,glycan array binding signal (z-score),[23],-0.055
